Assay results as given in PubChem BioAssay (NCATS).
A number with no mark means an inactive call. Records with an inconclusive call do not appear. Entries that show only a call come without a potency. Calls of active or inactive are those of the source. Calls follow the shape of the dose curve; as a rule, active = well fitted curve in the direction sought with a large enough effect; inconclusive = small, poorly fitted or top-dose-only effect, or another doubt; inactive = no such curve, though single readings can be large; an effect the other way counts as inactive or inconclusive.

Experiments:
[1] = target: Glutathione peroxidase 1 (Homo sapiens) (UniProt P07203); experiment: Primary qHTS Assay for Inhibitors of Recombinant Selenoprotein Glutathione Peroxidase 1 (GPX1) (AID 1845191); also: nearly all actives have a fitted effect of over 65% in size
Glutathione peroxidase 1 (Homo sapiens), sequence (P07203 whole entry, looked up): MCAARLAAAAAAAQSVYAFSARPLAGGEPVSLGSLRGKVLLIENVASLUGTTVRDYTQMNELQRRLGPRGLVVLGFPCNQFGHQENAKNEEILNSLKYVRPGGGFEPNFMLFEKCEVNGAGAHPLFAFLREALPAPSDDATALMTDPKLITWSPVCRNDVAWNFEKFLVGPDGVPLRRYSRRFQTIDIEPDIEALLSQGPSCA
Method in brief: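 10 nM GPX1 + cpd, 30 min RT; start w/ 1 mM GSH, 0.5 mM cumene hydroperoxide, 0.5 mM NADPH, 100 nM GR, 0.01% BSA; buffer 50 mM Tris-HCl pH 7.5, 2 mM EDTA, 150 mM NaCl; Fl 340/450, 0 & 15 min.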

[2] = target: Phospholipid hydroperoxide glutathione peroxidase GPX4 (Homo sapiens) (UniProt P36969); experiment: Primary qHTS Assay for Inhibitors of Recombinant Selenoprotein Glutathione Peroxidase 4 (GPX4) (AID 1845192); also: nearly all actives have a fitted effect of over 65% in size; as to activity change, negative = inhibition: series mostly up to about 50 µM
Phospholipid hydroperoxide glutathione peroxidase GPX4 (Homo sapiens), sequence (P36969 whole entry, looked up): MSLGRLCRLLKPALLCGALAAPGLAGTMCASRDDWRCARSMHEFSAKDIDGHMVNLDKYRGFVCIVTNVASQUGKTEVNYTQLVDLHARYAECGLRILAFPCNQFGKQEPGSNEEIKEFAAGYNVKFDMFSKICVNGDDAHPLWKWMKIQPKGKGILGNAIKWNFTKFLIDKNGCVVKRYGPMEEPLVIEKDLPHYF
Method in brief: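 NADPH consumption, followed by fluorescence at 340/450 nm between 0 and 15 min, reports GPX4 activity via coupled glutathione reductase (100 nM). Enzyme 200 nM was pre-exposed to compound 30 min; 0.5 mM cumene hydroperoxide and 1 mM GSH served as substrates.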

[3] = target: Luciferin 4-monooxygenase (Photinus pyralis) (UniProt P08659); experiment: Primary firefly luciferase (FLuc) qHTS assay for identification of artifact compounds. (AID 1845220); also: nearly all actives have a fitted effect of over 60% in size; as to activity change, negative = inhibition: series mostly up to about 54 µM
Method in brief: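 Cell-free, 1536-well qHTS. Buffer pH 7.6 with 0.01% Tween-20 and 0.05% BSA; 10 uM D-luciferin, 10 uM ATP; 10 nM P. pyralis luciferase; luminescence after 5 min.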

[4] = Primary fluorescence-based thiol-reactive (MSTI) qHTS assay for identification of artifact compounds. (AID 1845221); also: nearly all actives have a fitted effect of over 65% in size; also: potency is read from the fitted curve at half-maximal effect;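 as to activity change, negative = thiol reactive: series mostly up to about 54 µM; thiol-reactive compounds lower the probe fluorescence signal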
Method in brief: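 First, 4 uM MSTI in 2% DMSO/PBS pH 7.4 was dispensed; next, compounds were added; then plates sat 1 h at room temperature without light. Finally, emission at 598 nm was recorded.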

[5] = test system: Nanoluciferase (engineered Oplophorus gracilirostris luciferase); experiment: Primary Nanoluciferase (NLuc) qHTS assay for identification of artifact compounds. (AID 1845222); also: series mostly up to about 54 µM
Method in brief: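 Compounds are pinned into diluted (1:55) conditioned medium of NLuc-expressing S16 cells and held 15 min at room temperature protected from light. Nano-Glo substrate follows, and luminescence is read 5 min later.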

Row | Structure (SMILES) | Potency [1] | Potency [2] | Potency [3] | Potency [4] | Potency [5] | outcome [1] | activity change, negative = inhibition [2] | outcome [3] | activity change, negative = thiol reactive [4] | activity, negative = inhibition [5]
1 | C[C@H]1C[C@H]2[C@@H]3CCC4=CC(=O)C=C[C@]4(C)[C@@]3(F)[C@@H](O)C[C@]2(C)[C@@]1(O)C(=O)COP(=O)(O)O | inactive | inactive | inactive | inactive | inactive |  |  |  |  | 
2 | C=C1CC[C@@H]2[C@](C)(CC[C@H](O)[C@@]2(C)CCC=C(C)C)[C@@H]1Cc1c[nH]c2ccccc12 | inactive | inactive | inactive | inactive | inactive |  |  |  |  | 
3 | C[C@]12CCC(=O)C=C1[C@@H](O)C[C@@H]1[C@@H]2[C@@H](O)C[C@@]2(C)[C@H]1CC[C@]2(O)C(=O)CO | inactive | inactive | inactive | inactive | inactive |  |  |  |  | 
4 | CC1(C)NC2N(C1=O)c1ccccc1C2(O)CC(C(=O)O)n1cnc2ccccc2c1=O (stereo not given) | inactive | inactive | inactive | inactive | inactive |  |  |  |  | 
5 | O=C(/C=C/c1ccc(O)cc1)OCC1=C[C@@H](O)[C@@H]2C=CO[C@@H](O[C@@H]3O[C@H](CO)[C@@H](O)[C@H](O)[C@H]3O)[C@H]12 | inactive | inactive | inactive | 5.82 µM (active) | inactive |  |  |  |  | 
6 | C/C(=C\CCC(C(=O)O)C1CCC2(C)C3=C(CCC12C)C1(C)CCC(=O)C(C)(C)C1CC3)C(=O)O (stereo not given) | inactive | inactive | inactive | inactive | inactive |  |  |  |  | 
7 | C/C=C(\C)C(=O)O[C@@H](C)[C@H]1CC[C@]2(O)C3CCC4C[C@@H](OC5CC(OC)C(OC6CC(OC)C(OC7CC(OC)C(OC8OC(C)C(OC9OC(CO)C(O)C(O)C9O)C(OC)C8O)C(C)O7)C(C)O6)C(C)O5)CC[C@]4(C)C3[C@H](O)[C@@H](O)[C@]12C (stereo not given in full) |  |  |  |  |  | inactive [at 9.52 µM] | -0.387% [at 9.73 µM] | inactive [at 11.6 µM] | 94.5% [at 11.5 µM] | 0.355% [at 11.6 µM]
8 | C[C@]12CCC[C@](C)(C(=O)O)C1CCC13C=C(CO)C(CCC12)C3 (stereo not given in full) | inactive | inactive | inactive | inactive | inactive |  |  |  |  | 
9 | O=S(=O)(NC1CCNCC1)c1cc(S(=O)(=O)c2ccccc2)ccc1C(F)(F)F | inactive | inactive | inactive | inactive | inactive |  |  |  |  | 
10 | COc1c2c(c(C)c3c1C(=O)OC3)OC1(C)CC(O)C3(O)C(C)(C)OC(=O)CCC3(C)C1C2 (stereo not given) | inactive | inactive | inactive | inactive | inactive |  |  |  |  | 
11 | C=C1[C@H]2CC[C@]3(O)[C@@](CC[C@@H]4[C@](C)(C(=O)O)CCC[C@]43C)(C2)[C@H]1OC(=O)/C(C)=C\C | inactive | inactive | inactive | inactive | inactive |  |  |  |  | 
